The supplement of paper PMC10849652
Of roughly 7,900 targets only a part is listed; those with a hit were picked by preference. About 0.6% of all pairs of compound and target were hits.

Legend:
Assay in all cases: log2 fold change, soluble protein after heating vs DMSO (PISA); higher = thermal stabilisation; K562 cells, 10 uM, 30 min; active = over 0.2 and 3.5 SD of the protein, either way, in both replicates (recomputed)
[1] = compound: CC1=C(C=C(C=C1)NC(=O)C2=CC(=CC=C2)C(C)(C)C#N)NC3=CC4=C(C=C3)N=CN(C4=O)C
Method in brief: (§1)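 K562 cells (2×10^6 cells/mL) were treated with 10 μM compound for 30 min, and aliquots were heated for 3 min over 48°C-58°C. Pooled aliquots were extracted in PBS with 0.5% NP-40 at 4°C, and the supernatant after 21,000xg for 90 min was measured by TMTpro 16plex LC-MS/MS with channel sums equalised. Reported thermal stability, relative to control samples and from duplicates, is a log2 fold change.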

[2] = compound: CC1=C(C=C(C=C1)NC(=O)C2=CC(=CC=C2)N(C)C)NC(=O)C3=CC=C(C=C3)O
Method in brief: as §1

[3] = compound: CC1=CC=C(C=C1)SC2=C3C=C(SC3=CN=C2)C(=O)N
Method in brief: as §1

[4] = compound: CC1=NC(=CC=C1)C2=C(N=C(N2)C(C)(C)C)C3=CC4=NC=CN=C4C=C3
Method in brief: as §1

Nexturastat A = compound: CCCCN(Cc1ccc(C(=O)NO)cc1)C(=O)Nc1ccccc1 [Nexturastat A]
Method in brief: as §1

vemurafenib = compound: CCCS(=O)(=O)Nc1ccc(F)c(C(=O)c2c[nH]c3ncc(-c4ccc(Cl)cc4)cc23)c1F [vemurafenib]
Method in brief: as §1

[5] = compound: CCCS(=O)(=O)Nc1ccc(F)c(C(=O)c2c[nH]c3ncc(Cl)cc23)c1F
Method in brief: as §1

[6] = compound: CCCc1cc(C)[nH]c(=O)c1CNC(=O)c1cc(-c2ccnc(N3CCN(C)CC3)c2)cc2c1cnn2C(C)C
Method in brief: as §1

givinostat = compound: CCN(CC)Cc1ccc2cc(COC(=O)Nc3ccc(C(=O)NO)cc3)ccc2c1 [givinostat]
Method in brief: as §1

barasertib = compound: CCN(CCCOc1ccc2c(Nc3cc(CC(=O)Nc4cccc(F)c4)[nH]n3)ncnc2c1)CCOP(=O)(O)O [barasertib]
Method in brief: as §1

[7] = compound: CC[C@@H]1C(=O)N(C)c2cnc(Nc3ccc(C(=O)NC4CCN(C)CC4)cc3OC)nc2N1C1CCCC1
Method in brief: as §1

volasertib = compound: CC[C@@H]1C(=O)N(C)c2cnc(Nc3ccc(C(=O)N[C@H]4CC[C@H](N5CCN(CC6CC6)CC5)CC4)cc3OC)nc2N1C(C)C [volasertib]
Method in brief: as §1

[8] = compound: CC[C@H](C)N1C=C(C2=C(C=C(C=C21)C3=CN=C(C=C3)N4CCNCC4)C(=O)NCC5=C(C=C(NC5=O)C)C)C
Method in brief: as §1

epoxomicin = compound: CC[C@H](C)[C@@H](C(=O)N[C@@H]([C@@H](C)O)C(=O)N[C@@H](CC(C)C)C(=O)[C@]1(CO1)C)NC(=O)[C@H]([C@@H](C)CC)N(C)C(=O)C [epoxomicin]
Method in brief: as §1

[9] = compound: CCn1c(C(=O)N(C2CC2)C2CC2)cc2c3c(ncn3C)c(Nc3cc(C)n(C)n3)nc21
Method in brief: as §1

[10] = compound: CN(C)CC(=O)Nc1ccc2[nH]c(=O)c3ccccc3c2c1
Method in brief: as §1

rosiglitazone = compound: CN(CCOC1=CC=C(C=C1)C[C@H]2C(=O)NC(=O)S2)C3=CC=CC=N3 (racemic) [rosiglitazone]
Method in brief: as §1

[11] = compound: CCn1cc(-c2ccnc3[nH]c(-c4cccc(CN(C)C)c4)cc23)c(-c2ccc(NC(=O)N(C)C)cc2)n1
Method in brief: as §1

[12] = compound: CN1C2=C(C3=C1C(=O)N(N=C3)CC4=CC(=CC=C4)N)SC(=C2)S(=O)C
Method in brief: as §1

[13] = compound: CN1CCC(CNc2ccc3ncc(-c4cccc(OC(F)(F)F)c4)n3n2)CC1
Method in brief: as §1

Measured: log2 fold change

CRTC2 (UniProt Q53ET0)
inactive: [1] 0.055 | [2] 0.055 | [3] -0.051 | [4] 0.017 | Nexturastat A -0.03 | vemurafenib 0.039 | [5] 0.031 | [6] 0.103 | givinostat 0.181 | barasertib 0.062 | [7] 0.014 | volasertib 0.016 | [8] 0.061 | epoxomicin 0.098 | [9] -0.023 | [10] -0.009 | rosiglitazone -0.043

CD53 (UniProt P19397)
Sequence of UniProt P19397 (P19397 whole entry, looked up): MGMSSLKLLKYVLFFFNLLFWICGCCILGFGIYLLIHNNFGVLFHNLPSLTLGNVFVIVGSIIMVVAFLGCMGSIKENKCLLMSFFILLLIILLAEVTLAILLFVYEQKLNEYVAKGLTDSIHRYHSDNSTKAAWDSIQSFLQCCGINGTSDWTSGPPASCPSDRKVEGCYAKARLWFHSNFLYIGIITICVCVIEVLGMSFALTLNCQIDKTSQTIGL
inactive: [1] -0.062 | [2] -0.099 | [3] -0.13 | [4] -0.095 | Nexturastat A -0.006 | vemurafenib -0.035 | [5] -0.182 | [6] -0.092 | givinostat -0.006 | barasertib -0.102 | [7] 0.183 | volasertib -0.103 | [8] -0.049 | epoxomicin -0.02 | [9] 0.004 | [11] -0.092 | [10] -0.007 | rosiglitazone 0.074 | [12] -0.051 | [13] -0.06

C19orf53 (UniProt Q9UNZ5)
inactive: [1] 0.056 | [2] 0.016 | [3] -0.065 | [4] -0.196 | Nexturastat A 0.184 | vemurafenib -0.189 | [5] -0.044 | [6] 0.146 | givinostat 0.021 | barasertib -0.096 | [7] 0.205 | volasertib 0.412 | [8] 0.045 | epoxomicin -0.264 | [9] 0.104 | [11] 0.239 | [10] -0.189 | rosiglitazone -0.182 | [12] 0.34 | [13] 0.2

CHERP (UniProt Q8IWX8)
active: volasertib -0.888
inactive: [1] -0.042 | [2] -0.088 | [3] -0.053 | [4] 0.003 | Nexturastat A -0.006 | vemurafenib 0.018 | [5] 0.127 | [6] 0.075 | givinostat 0.107 | barasertib 0.055 | [7] -0.162 | [8] -0.014 | epoxomicin 0.064 | [9] -0.024 | [11] 0.022 | [10] 0.041 | rosiglitazone -0.004 | [12] 0.102 | [13] -0.05

CSTF2 (UniProt P33240)
inactive: [1] -0.081 | [2] 0 | [3] 0.002 | [4] -0.05 | Nexturastat A 0.026 | vemurafenib 0.016 | [5] -0.053 | [6] 0.004 | givinostat -0.014 | barasertib -0.042 | [7] 0.06 | [8] -0.024 | epoxomicin -0.077 | [9] 0.011 | [11] 0.041 | [10] -0.048 | rosiglitazone 0.01 | [12] -0.085 | [13] -0.004
active: volasertib 0.233

CDC42SE1 (UniProt Q9NRR8)
Sequence of UniProt Q9NRR8 (Q9NRR8 whole entry, looked up): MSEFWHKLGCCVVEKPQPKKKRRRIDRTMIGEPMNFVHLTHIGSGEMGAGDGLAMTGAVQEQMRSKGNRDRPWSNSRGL
active: [7] -0.995 | volasertib -2.6
inactive: [1] 0.132 | [2] 0.059 | [3] 0.016 | [4] -0.09 | Nexturastat A -0.115 | vemurafenib -0.007 | [5] 0.051 | [6] -0.705 | givinostat -0.236 | barasertib 0.071 | [8] -0.127 | epoxomicin 0.031 | [9] 0.029 | [10] 0.05 | rosiglitazone -0.017 | [12] -0.074

CHD3 isoform 3 (UniProt Q12873)
Sequence of UniProt Q12873 (Q12873 whole entry, looked up): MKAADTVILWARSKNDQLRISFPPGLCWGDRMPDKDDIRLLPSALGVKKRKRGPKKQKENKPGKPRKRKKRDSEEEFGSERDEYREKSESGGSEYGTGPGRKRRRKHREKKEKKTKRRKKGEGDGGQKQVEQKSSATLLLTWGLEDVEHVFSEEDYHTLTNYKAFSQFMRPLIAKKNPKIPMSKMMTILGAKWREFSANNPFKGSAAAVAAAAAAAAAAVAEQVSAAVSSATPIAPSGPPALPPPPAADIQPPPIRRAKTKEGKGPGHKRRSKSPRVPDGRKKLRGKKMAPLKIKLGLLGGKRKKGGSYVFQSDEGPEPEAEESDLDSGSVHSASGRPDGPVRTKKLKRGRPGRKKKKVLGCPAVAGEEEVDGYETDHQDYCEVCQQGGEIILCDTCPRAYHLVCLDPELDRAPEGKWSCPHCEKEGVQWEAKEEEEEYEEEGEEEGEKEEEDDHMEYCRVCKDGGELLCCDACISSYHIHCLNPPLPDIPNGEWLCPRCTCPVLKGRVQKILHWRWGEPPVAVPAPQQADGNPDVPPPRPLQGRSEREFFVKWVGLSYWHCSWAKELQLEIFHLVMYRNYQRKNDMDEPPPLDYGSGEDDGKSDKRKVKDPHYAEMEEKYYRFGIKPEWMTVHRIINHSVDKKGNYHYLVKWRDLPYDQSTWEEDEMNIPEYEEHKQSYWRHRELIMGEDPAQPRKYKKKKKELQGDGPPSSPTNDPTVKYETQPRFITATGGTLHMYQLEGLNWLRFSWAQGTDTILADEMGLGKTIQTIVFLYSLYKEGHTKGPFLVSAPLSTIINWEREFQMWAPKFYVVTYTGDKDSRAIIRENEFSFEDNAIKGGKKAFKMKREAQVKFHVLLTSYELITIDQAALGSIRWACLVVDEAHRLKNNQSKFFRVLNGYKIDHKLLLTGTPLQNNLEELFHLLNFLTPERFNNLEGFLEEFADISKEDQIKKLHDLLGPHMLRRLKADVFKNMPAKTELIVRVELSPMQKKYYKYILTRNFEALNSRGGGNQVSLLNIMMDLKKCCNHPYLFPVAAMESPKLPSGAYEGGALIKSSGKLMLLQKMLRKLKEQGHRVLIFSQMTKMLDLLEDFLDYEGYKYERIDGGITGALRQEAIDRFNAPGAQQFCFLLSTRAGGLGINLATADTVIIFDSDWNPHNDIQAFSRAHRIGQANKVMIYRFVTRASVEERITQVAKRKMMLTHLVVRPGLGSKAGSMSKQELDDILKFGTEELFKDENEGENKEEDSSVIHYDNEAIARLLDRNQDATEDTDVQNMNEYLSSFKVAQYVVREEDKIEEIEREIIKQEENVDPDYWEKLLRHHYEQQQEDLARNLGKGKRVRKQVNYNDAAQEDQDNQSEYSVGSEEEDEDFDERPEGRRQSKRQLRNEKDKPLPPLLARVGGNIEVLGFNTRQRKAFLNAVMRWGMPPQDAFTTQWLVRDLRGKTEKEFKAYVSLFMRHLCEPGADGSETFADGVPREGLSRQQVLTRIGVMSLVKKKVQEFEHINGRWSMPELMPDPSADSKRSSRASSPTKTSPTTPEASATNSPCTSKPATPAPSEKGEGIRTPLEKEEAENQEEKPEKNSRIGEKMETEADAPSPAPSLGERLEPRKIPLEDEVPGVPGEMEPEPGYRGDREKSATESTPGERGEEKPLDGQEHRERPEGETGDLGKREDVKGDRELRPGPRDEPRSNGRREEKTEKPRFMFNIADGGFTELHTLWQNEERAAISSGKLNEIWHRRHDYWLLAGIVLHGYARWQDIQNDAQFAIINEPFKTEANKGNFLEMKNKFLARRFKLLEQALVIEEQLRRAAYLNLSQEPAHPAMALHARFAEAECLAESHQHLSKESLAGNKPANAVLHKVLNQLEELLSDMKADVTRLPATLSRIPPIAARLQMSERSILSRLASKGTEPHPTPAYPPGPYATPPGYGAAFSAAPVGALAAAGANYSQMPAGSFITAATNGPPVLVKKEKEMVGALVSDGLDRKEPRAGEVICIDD
inactive: [1] 0.03 | [2] -0.035 | [3] 0.016 | [4] -0.077 | Nexturastat A 0.056 | vemurafenib 0.113 | [5] 0.138 | [6] 0.081 | givinostat 0.226 | barasertib 0.046 | [7] -0.093 | [8] 0.149 | epoxomicin 0.017 | [9] -0.042 | [11] 0.067 | [10] 0.126 | rosiglitazone 0.048 | [12] 0.099 | [13] -0.144
active: volasertib -0.757

CHST11 (UniProt Q9NPF2)
Sequence of UniProt Q9NPF2 (Q9NPF2 whole entry, looked up): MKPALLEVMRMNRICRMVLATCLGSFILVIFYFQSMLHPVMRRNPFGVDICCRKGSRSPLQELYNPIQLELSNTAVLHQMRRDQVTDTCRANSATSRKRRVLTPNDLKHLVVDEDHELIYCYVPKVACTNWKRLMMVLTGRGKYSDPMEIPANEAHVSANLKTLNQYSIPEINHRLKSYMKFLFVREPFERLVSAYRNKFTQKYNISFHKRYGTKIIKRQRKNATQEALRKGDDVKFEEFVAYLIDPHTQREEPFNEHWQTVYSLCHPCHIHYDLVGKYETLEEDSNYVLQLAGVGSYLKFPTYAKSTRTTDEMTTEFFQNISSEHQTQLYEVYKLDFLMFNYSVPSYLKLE
active: [5] 0.384
inactive: [1] 0.019 | [2] 0.099 | [3] 0.189 | [4] 0.047 | Nexturastat A 0.013 | vemurafenib 0.027 | [6] 0.089 | givinostat -0.029 | barasertib 0.049 | [7] -0.215 | volasertib -0.187 | [8] -0.078 | epoxomicin 0.011 | [9] 0.043 | [11] -0.017 | [10] -0.045 | rosiglitazone -0.044 | [13] 0.022

CDK16 isoform 2 (UniProt Q00536)
inactive: [1] 0.003 | [2] -0.017 | [3] 0.028 | [4] 0.021 | Nexturastat A -0.052 | vemurafenib -0.072 | [5] 0.027 | [6] -0.101 | givinostat -0.043 | barasertib -0.023 | [7] -0.049 | volasertib -0.316 | [8] -0.014 | epoxomicin 0.02 | [9] -0.113 | [11] 0.001 | [10] 0.041 | rosiglitazone 0.061 | [12] -0.074 | [13] 0.135

CERT isoform 3 (UniProt Q9Y5P4)
Sequence of UniProt Q9Y5P4 (Q9Y5P4 whole entry, looked up): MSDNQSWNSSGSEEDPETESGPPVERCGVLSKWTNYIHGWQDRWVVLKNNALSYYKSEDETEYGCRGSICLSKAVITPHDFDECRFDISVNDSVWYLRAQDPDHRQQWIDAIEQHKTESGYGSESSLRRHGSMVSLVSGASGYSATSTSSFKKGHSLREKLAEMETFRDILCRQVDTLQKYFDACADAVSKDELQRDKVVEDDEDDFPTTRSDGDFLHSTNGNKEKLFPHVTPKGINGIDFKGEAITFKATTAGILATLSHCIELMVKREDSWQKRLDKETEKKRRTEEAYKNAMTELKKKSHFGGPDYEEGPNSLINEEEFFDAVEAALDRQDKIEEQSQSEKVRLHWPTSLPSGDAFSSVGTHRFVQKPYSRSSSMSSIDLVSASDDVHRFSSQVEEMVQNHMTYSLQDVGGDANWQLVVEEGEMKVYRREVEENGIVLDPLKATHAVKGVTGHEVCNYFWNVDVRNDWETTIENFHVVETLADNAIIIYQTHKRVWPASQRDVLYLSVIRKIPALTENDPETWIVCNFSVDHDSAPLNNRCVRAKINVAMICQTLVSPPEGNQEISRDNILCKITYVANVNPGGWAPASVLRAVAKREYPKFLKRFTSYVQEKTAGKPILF
active: [13] 0.279
inactive: [1] 0.154 | [2] -0.103 | [3] -0.039 | [4] -0.001 | Nexturastat A -0.048 | vemurafenib 0.101 | [5] 0.061 | [6] 0.02 | givinostat -0.027 | barasertib -0.002 | [7] 0.06 | volasertib 0.044 | [8] 0.07 | epoxomicin 0.058 | [9] -0.023 | [11] -0.057 | [10] -0.019 | rosiglitazone -0.017 | [12] -0.127

CLUH (UniProt O75153)
inactive: [1] -0.017 | [2] -0.08 | [3] -0.002 | [4] -0.072 | Nexturastat A -0.022 | vemurafenib 0.047 | [5] -0.03 | [6] 0.049 | givinostat 0.016 | barasertib 0.033 | [7] 0.225 | [8] 0.015 | epoxomicin -0.028 | [9] 0.047 | [11] -0.113 | [10] 0.094 | rosiglitazone 0.134 | [12] 0.019
active: volasertib 0.632 | [13] 0.387

CDKN2AIP (UniProt Q9NXV6)
Sequence of UniProt Q9NXV6 (Q9NXV6 whole entry, looked up): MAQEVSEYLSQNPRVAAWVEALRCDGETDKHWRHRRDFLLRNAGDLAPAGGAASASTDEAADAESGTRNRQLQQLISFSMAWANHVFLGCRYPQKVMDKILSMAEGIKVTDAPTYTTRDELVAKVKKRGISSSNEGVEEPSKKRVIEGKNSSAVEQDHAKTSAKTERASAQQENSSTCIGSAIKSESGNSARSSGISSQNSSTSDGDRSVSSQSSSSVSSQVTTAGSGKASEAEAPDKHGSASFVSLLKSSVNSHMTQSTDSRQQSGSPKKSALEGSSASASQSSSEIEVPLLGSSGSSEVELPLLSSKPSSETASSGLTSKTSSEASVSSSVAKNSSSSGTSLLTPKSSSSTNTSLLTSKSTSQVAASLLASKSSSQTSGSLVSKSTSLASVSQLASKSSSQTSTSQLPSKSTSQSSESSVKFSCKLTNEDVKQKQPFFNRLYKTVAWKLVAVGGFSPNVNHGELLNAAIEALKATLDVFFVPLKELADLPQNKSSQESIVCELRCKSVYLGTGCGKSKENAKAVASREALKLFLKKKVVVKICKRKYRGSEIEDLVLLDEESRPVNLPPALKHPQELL
inactive: [1] 0.046 | [2] -0.01 | [3] -0.076 | [4] 0.008 | Nexturastat A 0.052 | vemurafenib 0.043 | [5] -0.053 | [6] 0.023 | givinostat 0.012 | barasertib -0.017 | [7] 0.096 | volasertib 0.057 | [8] -0.001 | epoxomicin 0.095 | [9] -0.017 | [11] 0.008 | [10] 0.046 | rosiglitazone 0.025 | [12] 0.03 | [13] 0.094

C4orf33 (UniProt Q8N1A6)
Sequence of UniProt Q8N1A6 (Q8N1A6 whole entry, looked up): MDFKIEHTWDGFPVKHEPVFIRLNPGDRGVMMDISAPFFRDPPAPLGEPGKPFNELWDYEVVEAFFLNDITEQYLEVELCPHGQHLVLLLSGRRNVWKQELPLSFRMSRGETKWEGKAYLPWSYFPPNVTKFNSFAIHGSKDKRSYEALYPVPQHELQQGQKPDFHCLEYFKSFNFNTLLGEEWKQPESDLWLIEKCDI
inactive: [1] -0.101 | [2] 0.04 | [3] 0.049 | [4] -0.049 | Nexturastat A 0.018 | vemurafenib -0.01 | [5] -0.082 | [6] 0.07 | givinostat 0.055 | barasertib 0.03 | [7] 0.044 | volasertib 0.066 | [8] 0.007 | epoxomicin -0.084 | [9] -0.034 | [11] -0.062 | [10] -0.007 | rosiglitazone 0.155 | [12] 0.009 | [13] -0.027

COMMD1 (UniProt Q8N668)
inactive: [1] 0.037 | [2] -0.064 | [3] -0.048 | [4] 0.056 | Nexturastat A 0.011 | vemurafenib -0.038 | [5] 0.097 | [6] 0.056 | givinostat 0.122 | barasertib 0.057 | [7] -0.029 | volasertib -0.041 | [8] 0.054 | epoxomicin -0.071 | [9] -0.063 | [11] 0.157 | [10] 0.019 | rosiglitazone 0.016 | [13] 0.295

CCDC57 (UniProt Q2TAC2)
Sequence of UniProt Q2TAC2 (Q2TAC2 whole entry, looked up): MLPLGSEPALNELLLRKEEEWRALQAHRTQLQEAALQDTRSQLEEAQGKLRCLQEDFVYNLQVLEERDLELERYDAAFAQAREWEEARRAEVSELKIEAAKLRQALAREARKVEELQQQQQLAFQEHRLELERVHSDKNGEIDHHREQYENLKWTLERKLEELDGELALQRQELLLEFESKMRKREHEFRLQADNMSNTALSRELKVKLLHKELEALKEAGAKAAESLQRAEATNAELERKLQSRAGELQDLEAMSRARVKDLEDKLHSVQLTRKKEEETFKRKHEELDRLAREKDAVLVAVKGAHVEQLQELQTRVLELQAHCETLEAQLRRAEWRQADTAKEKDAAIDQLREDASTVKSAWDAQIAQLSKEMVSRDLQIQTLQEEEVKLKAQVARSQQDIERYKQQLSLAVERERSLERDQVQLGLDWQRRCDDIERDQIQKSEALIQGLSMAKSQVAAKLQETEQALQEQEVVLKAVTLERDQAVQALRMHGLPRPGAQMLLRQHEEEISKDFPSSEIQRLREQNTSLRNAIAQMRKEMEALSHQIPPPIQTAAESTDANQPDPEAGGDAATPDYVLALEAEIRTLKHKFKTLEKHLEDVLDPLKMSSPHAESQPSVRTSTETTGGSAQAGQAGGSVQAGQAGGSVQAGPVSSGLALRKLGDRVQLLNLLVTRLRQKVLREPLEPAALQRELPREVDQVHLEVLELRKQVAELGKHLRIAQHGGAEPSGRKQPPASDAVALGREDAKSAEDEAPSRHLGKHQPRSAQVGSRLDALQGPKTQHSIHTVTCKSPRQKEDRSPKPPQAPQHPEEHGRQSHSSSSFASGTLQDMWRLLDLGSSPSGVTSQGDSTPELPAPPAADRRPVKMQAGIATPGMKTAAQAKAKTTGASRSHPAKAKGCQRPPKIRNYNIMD
inactive: [1] 0.004 | [2] 0.02 | [3] 0.032 | [4] -0.01 | Nexturastat A -0.049 | vemurafenib 0 | [5] 0.013 | [6] -0.047 | givinostat 0.027 | barasertib 0.015 | [7] -0.033 | volasertib 0.012 | [8] -0.043 | epoxomicin -0.059 | [9] 0.036 | [10] -0.034 | rosiglitazone 0.018
